# BoNT-F LC inh: inhibitors of Botulinum neurotoxin F light chain protease | Multiplex microsphere protease cleavage assay, flow cytometry | inhibition, % at 10 µM | 360,000 tested, 0.22% active; in the data active means inhibition above about 35%, passing the limit was not always enough; inconclusive means no clear call, values can overlap the other calls
# Autofluor counter: flagged as autofluorescent in microsphere protease counterscreen; fluorescence intensity (concentration not given with the values); 360,000 tested, 3.1% active; AID 624483; compound autofluorescence counterscreen, microsphere flow cytometry; stronger effect = higher value; in the data active means fluorescence intensity above about 16000; inconclusive means no clear call, values can overlap the other calls
# Anthrax LF prot: blocks Bacillus anthracis lethal factor protease; multiplex microsphere protease cleavage assay, LF; inhibition, % at 10 µM; 360,000 tested, 0.12% active
# BoNT A protease: BoNT A light chain protease inhibition; multiplex microsphere protease substrate cleavage, flow cytometry; inhibition, % at 10 µM; 360,000 tested, 0.17% active; AID 588499
# Numbers stand for hits; – = inactive; ? = inconclusive; ! = a repeat was not active. Sampled rows, rich in hits. Any-hit rate of the full collection: about 3.5%. Unless noted, no stated cut-off is given here; in the data, active means inhibition above about 30%; inconclusive means no clear call, values can overlap the other calls; inactive means below that.
SMILES,BoNT-F LC inh,Autofluor counter,Anthrax LF prot,BoNT A protease
COc1ccc(S(=O)(=O)Nc2cc(S(=O)(=O)N3CCOCC3)ccc2OC)cc1,–,–,–,–
CCN(CC)Cc1cc(C(C)=O)ccc1OCC(C)C,–,16228,–,–
COc1ccc(S(=O)(=O)N2CCCCC2c2cc(C(=O)NCc3cccnc3)no2)cc1 (stereo unspecified),–,–,–,–
CCCOc1cc(C)c(S(=O)(=O)NCCOC)cc1C,–,21763,–,–
Cc1ccc(CSCC(=O)N(C)CC(=O)Nc2ccc(Cl)c(Cl)c2)cc1,–,–,–,–
CC(C)[C@@H]1Cc2[nH]c(=S)[nH]c(=O)c2[C@H](CCc2ccccc2)O1,–,–,–,–
NC(=O)c1nn(-c2ccc(Oc3ccccc3)cc2)c(=O)cc1O,–,–,–,–
O=C(COc1ccc(Cl)cc1)Nc1ccc2c(c1)C(=O)NC2=O,–,?,–,–
Cc1cccc(CN2CCN(c3ncccn3)CC2)c1,?,–,–,–
Cc1ccc(Cl)cc1N1CCN(S(=O)(=O)c2c(C)[nH]c(=O)[nH]c2=O)CC1,–,19342,–,?
CCOC(=O)CN(C(=O)Cn1nnc(-c2ccc(C)cc2)n1)C(CC)C(=O)NC1CCCC1 (stereo unspecified),–,22718,–,–
CC(C)C#Cc1ccc2c(c1)O[C@@H](CN(C)S(=O)(=O)c1cn(C)cn1)[C@@H](C)CN([C@H](C)CO)S2(=O)=O,–,–,–,–
CCOc1ccc(C(=O)N2CCCC2)cc1OC,–,21510,–,–
Cc1sc2nc(SCc3ccccc3)n(Cc3ccco3)c(=O)c2c1C,–,–,–,–
COC(=O)C1C(=O)/C(=C(/C)N2CCCC2)C(=O)CC1(C)C (stereo unspecified),–,23073,–,?
Cn1c(=O)c2c(nc(Sc3ncccn3)n2Cc2ccccc2Cl)n(C)c1=O,–,18229,–,–
O=C(NCc1ccco1)c1cc(-c2cccc(Cl)c2)on1,–,21505,–,–
CCn1c(=S)[nH]c2c(=O)n(C)c(=O)n(C)c21,–,–,–,–
Cc1cc(C(F)F)n2nc(C(=O)Nc3ccccc3Br)nc2n1,–,20530,–,–
Nc1cc(-c2ccc(Br)cc2)nc2cc(-c3ccccc3)nn12,–,–,–,–
CCCOc1ccc(-c2nnc(-c3ccco3)o2)cc1,–,21565,–,–
CCOc1ccc(CCNC(=O)COC(=O)c2cccnc2OCC)cc1OCC,–,16322,–,–
O=C(NCc1cccs1)c1cc(-c2cccs2)on1,–,22229,–,–
CC1=C(C(=O)N(C)C)CC(CC(=O)NCCCN(C)C)C(=O)N1Cc1ccccc1 (stereo unspecified),–,–,–,–
Cc1cc(C(O)c2ncc(-c3ccccc3)[nH]2)ccc1F (stereo unspecified),–,–,–,–
SMILES,BoNT-F LC inh,Autofluor counter,Anthrax LF prot,BoNT A protease
COc1cccc(C2C(C(C)=O)=C(C)Nc3ncnn32)c1 (stereo unspecified),–,–,–,–
CC1(C)NC(=O)N(CCCCOc2ccc(Br)cc2Cl)C1=O,–,?,–,–
CC(C)Oc1ccc(S(=O)(=O)N2CCOCC2)cc1NC(=O)CSc1nnc(C2CC2)n1C,–,–,–,–
COCCCn1c(C)nnc1-c1cnn(-c2ccccc2)c1N,–,–,–,–
O=C(O)CCC(=O)N1CCc2cc(S(=O)(=O)N3CCCCC3)ccc21,–,–,–,–
C/C(=C/c1ccccc1)C(=O)N1CCC(C)CC1,–,–,–,–
Cc1noc(C)c1CSc1nc2ccccc2s1,–,–,–,–
CC(C(=O)NCC1CCCO1)N(C(=O)c1snc(C(N)=O)c1N)c1ccccc1 (stereo unspecified),–,23246,–,–
Cc1c(NS(=O)(=O)c2ccc3[nH]c(=O)[nH]c3c2)c(=O)n(-c2ccccc2)n1C,–,20240,–,–
Clc1ccccc1N1CCN(Cc2ccc3c(c2)OCO3)CC1,–,–,–,–
O=C(Nc1ccc(Br)cc1Cl)c1cnccn1,–,17512,–,?
CC(=O)Nc1ccc(C(=O)N2CCCC(c3cc(C(=O)NCc4ccccc4)no3)C2)cc1 (stereo unspecified),–,–,–,–
COc1cccc(CN2CCC2(C)C(=O)NCc2cccc(C(F)(F)F)c2)c1OC (stereo unspecified),–,–,–,–
CCCSc1nnc(C(C)C)n1N,–,22250,–,?
COc1cc(OC)cc(C(=O)NC(=S)NCc2ccco2)c1,–,16948,–,?
